High-throughput results: PubChem BioAssay, National Center for Advancing Translational Sciences (NCATS)
Hits are enriched below; roughly 18% of the tested compounds scored in any of these assays.
RORg inh = qHTS for inhibitors of ROR gamma transcriptional activity | AID 2551, 2010 | Nuclear receptor ROR-gamma (Mus musculus), P51450 | 310,000 tested, 5.4% active | Potency, µM (titrated, usually from 53.6 µM), for inactives: at the highest dose activity change, negative = inhibition, most hits filed as inhibitors | Drosophila S2 Gal4-RORgamma UAS-luciferase reporter, 20 h; also: potency is read from the fitted curve at half-maximal effect; nearly all actives have a fitted effect of over 60% in size
Target sequence (P51450 whole entry, looked up, the tested form may be a part): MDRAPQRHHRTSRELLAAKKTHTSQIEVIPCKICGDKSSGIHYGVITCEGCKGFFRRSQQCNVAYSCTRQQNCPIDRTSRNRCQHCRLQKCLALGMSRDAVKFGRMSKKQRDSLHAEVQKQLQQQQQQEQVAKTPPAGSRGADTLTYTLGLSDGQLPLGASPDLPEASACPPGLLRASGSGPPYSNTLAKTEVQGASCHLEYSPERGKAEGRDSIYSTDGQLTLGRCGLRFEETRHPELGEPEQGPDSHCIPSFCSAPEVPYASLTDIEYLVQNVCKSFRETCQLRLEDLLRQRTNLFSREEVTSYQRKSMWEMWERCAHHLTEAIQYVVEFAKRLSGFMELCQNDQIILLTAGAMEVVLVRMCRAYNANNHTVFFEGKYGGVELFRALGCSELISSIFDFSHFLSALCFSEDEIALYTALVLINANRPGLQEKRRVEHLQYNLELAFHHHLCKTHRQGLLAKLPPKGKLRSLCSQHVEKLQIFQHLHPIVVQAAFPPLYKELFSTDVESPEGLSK
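Compounds are pin-transferred onto Drosophila Schneider cells expressing a copper-inducible Gal4–ROR gamma transactivation domain fusion. After 1 hr, copper sulfate is added to 700 uM final; luciferase is read 20 hr later.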
VP16 counter = VP16 counterscreen qHTS for inhibitors of ROR gamma transcriptional activity; Drosophila S2 Gal4-VP16 UAS-luciferase, luminescence, 20 h; Potency, µM (top dose mostly 53.6 µM), for inactives: at the top dose activity, negative = inhibition, hits mostly inhibitors; 310,000 tested, 3.5% active; AID 2546, 2010;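 also: Gal4-VP16 expression switched on by copper sulfate through the metallothionein promoter; potency is read from the fitted curve at half-maximal effect; nearly all actives have a fitted effect of over 50% in size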
TDP1 cell noCPT = qHTS for Inhibitors of human tyrosyl-DNA phosphodiesterase 1 (TDP1): qHTS in cells in absence of CPT. DT40 Tdp1-/- hTDP1 cells, no CPT, ATP luminescence, 48 h. Potency, µM (highest dose often 46.2 µM), without a hit: at the top dose activity change, negative = growth inhibition, usual class: inhibitors. 420,000 tested, 15% active. AID 686978, 2013; also: potency is read from the fitted curve at half-maximal effect; nearly all actives have a fitted effect of over 55% in size
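Growth kinetics read by CellTiter-Glo luminescence after ≥48 hr at 37 °C. Cells: DT40 Tdp1-/- stably carrying human TDP1, 400 per well, compound exposure in the absence of CPT (DMSO vehicle).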
IL1B secr inh = qHTS for Inhibitors of Inflammasome Signaling: IL-1-beta AlphaLISA Primary Screen; THP-1 LPS/ATP IL-1B secretion, AlphaLISA, 16 h; hits give low values; 360,000 tested, 4.7% active; activity change, % at 57.5 µM; in the data active = activity change below about -50%; inconclusive = mostly about -30% to -49%
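Secreted IL-1B measured by AlphaLISA bead assay after 16 h compound exposure of THP-1 cells; compounds (final up to 57.5 uM) added 1 h before LPS (250 ng/mL) and ATP (1.25 mM) stimulation; lower signal means less secretion.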
TDP1 cell CPT = qHTS for Inhibitors of human tyrosyl-DNA phosphodiesterase 1 (TDP1): qHTS in cells in presence of CPT. Potency, µM (highest dose often 46.2 µM), without a hit: top-dose activity change, negative = growth inhibition, hits mostly inhibitors. AID 686979, 2013. chicken DT40 Tdp1-/-;hTDP1 cells + 20 nM CPT, ATP luminescence, 48 h. 420,000 tested, 12% active; also: potency is read from the fitted curve at half-maximal effect; nearly all actives have a fitted effect of over 55% in size
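Chicken DT40 Tdp1-/- cells stably complemented with human TDP1 were seeded at 400 cells/well in medium containing 20 nM camptothecin, exposed to pin-transferred compounds, and grown at 37 °C for at least 48 hr. Viability was read as ATP luminescence.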
LDHA inh = qHTS assay for inhibitors of human lactate dehydrogenase; L-lactate dehydrogenase A chain (Homo sapiens), P00338; purified LDHA, NADH/diaphorase-resazurin fluorescence; hits give low values; activity change, % (values are at about 110 or 230 µM); 480,000 tested, 0.15% active; in the data active = activity change below about -30%; inconclusive = mostly about -25% to -30%;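 also: plate controls were DMSO wells for no effect and wells without enzyme for full effect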
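LDH5 2 nM; NADH 0.06 mM, pyruvate 0.2 mM; 200 mM Tris pH 7.4, EDTA, Tween-20; 5 min RT. Detection: diaphorase 0.133 mg/mL + resazurin 37 µM, fluorescence ex540/em590 at 0 and 20 min; normalized to enzyme-free and DMSO wells.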
An asterisk follows results filed as active; [ ] = dose if it differs, or a comment. Unless noted, calls follow the shape of the dose curve; as a rule, active = well fitted curve in the direction sought with a large enough effect; inconclusive = small, poorly fitted or top-dose-only effect, or another doubt; inactive = no such curve, though single readings can be large; an effect the other way counts as inactive or inconclusive. Unless noted, % is scaled to controls: 0 for no effect and ±100 for the full control effect.

`C1=NCCc2c1[nH]c1ccccc21` gave TDP1 cell noCPT inconclusive, IL1B secr inh 50, TDP1 cell CPT -82% and LDHA inh 2.
For C#CCO the results were RORg inh -9% and VP16 counter 3%.
Screening C[C@@H]1O[C@@H](O[C@@H]2C=C3CCC4C(CC[C@]5(C)[C@@H](c6ccc(=O)oc6)CC[C@]45O)[C@@]3(C)CC2)[C@H](O)[C@H](O)[C@H]1O (stereo partly specified) returned TDP1 cell noCPT 0.015µM*, IL1B secr inh -52*, TDP1 cell CPT 0.058µM* and LDHA inh 0.
`O=C(OCC(=O)c1ccc([N+](=O)[O-])cc1)/C(=C\c1ccc(Cl)cc1)NC(=O)c1ccccc1` gave RORg inh 25%, VP16 counter -4%, TDP1 cell noCPT inconclusive, IL1B secr inh inconclusive, TDP1 cell CPT inconclusive and LDHA inh 0.
For Cc1oc2cc(OCC(=O)N3CCN(C)CC3)ccc2c(=O)c1-c1ccccc1 the results were LDHA inh 2.
`Cc1ccc(N2C(=O)NC(=O)/C(=C\c3cc(C)n(-c4sc5c(c4C#N)CCCC5)c3C)C2=O)cc1` gave RORg inh 35%, VP16 counter -3%, TDP1 cell noCPT inconclusive, IL1B secr inh -84*, TDP1 cell CPT inconclusive and LDHA inh -5.
For COc1ccc(NC(=O)CCc2nc(C3=CCN(Cc4cccc(Cl)c4)CC3)no2)c(OC)c1 the results were TDP1 cell noCPT 18µM*, TDP1 cell CPT 5.8µM* and LDHA inh 1.
Screening Cc1cc(OCC(=O)NCC(O)c2ccccc2)c2c3c(c(=O)oc2c1)CCCC3 (stereo unspecified) returned RORg inh 41%, VP16 counter -5%, TDP1 cell noCPT 18µM*, IL1B secr inh -19, TDP1 cell CPT inconclusive and LDHA inh -1.
Screening C[C@H]1C[C@H]2[C@@H]3CCC4=CC(=O)C=C[C@]4(C)[C@@]3(F)[C@@H](O)C[C@]2(C)[C@@]1(O)C(=O)CCl returned TDP1 cell noCPT 0.053µM* and TDP1 cell CPT -97%.
CO[C@H]1C=C2CCN(C)[C@@H]2[C@@H]2c3cc4c(cc3C(=O)O[C@H]21)OCO4 was read as RORg inh -13%[16.9 µM] and VP16 counter 1%[17 µM].
`O=C(CN1CCCCC1)c1ccc(-c2ccccc2)cc1` gave LDHA inh 0.
Screening CCCCC[C@@H]1CCCCC[C@@H](O)C[C@@H](O)[C@H](O)/C=C/C(=O)O1 returned TDP1 cell noCPT inconclusive, IL1B secr inh -66*, TDP1 cell CPT -25% and LDHA inh 0.
For CN(C)C=C1C(=O)N(C2CCCCC2)C(=O)N(C2CCCCC2)C1=O the results were RORg inh 13%, VP16 counter 6%, TDP1 cell noCPT inconclusive, IL1B secr inh -7, TDP1 cell CPT 16µM* and LDHA inh -8.
Screening CCCCn1c(=O)c(C(=O)NCc2ccccc2OC)c(O)c2ccccc21 returned RORg inh inconclusive, VP16 counter inconclusive, TDP1 cell noCPT inconclusive, IL1B secr inh 0, TDP1 cell CPT inconclusive and LDHA inh -1.
Screening O=C1NC(=O)N(CCc2ccc(F)cc2)C(=O)/C1=C/c1cccs1 returned RORg inh -20%, VP16 counter -9%, TDP1 cell noCPT 16µM*, IL1B secr inh -97*, TDP1 cell CPT 16µM* and LDHA inh -7.
For FC(F)(F)c1ccc2c(c1)nnn2C1CCN(Cc2nnnn2Cc2ccccc2)CC1 the results were RORg inh 37%, VP16 counter -15%, TDP1 cell noCPT inconclusive, IL1B secr inh inconclusive, TDP1 cell CPT inconclusive and LDHA inh 6.
COc1ccc(-n2c(/C=C/c3ccc4c(c3)OCO4)nc3ccccc3c2=O)cc1 was read as RORg inh 16%, VP16 counter inconclusive, TDP1 cell noCPT 15µM*, IL1B secr inh -8, TDP1 cell CPT 26µM* and LDHA inh -3.
`CN(CC=CCN(C)P(=S)(N1CC1)N1CC1)P(=S)(N1CC1)N1CC1` gave TDP1 cell noCPT 1.8µM*, IL1B secr inh 8, TDP1 cell CPT 1.6µM* and LDHA inh -2.
`Nc1nonc1C(=O)N/N=C/c1ccc([N+](=O)[O-])o1` gave RORg inh inconclusive, VP16 counter inconclusive, TDP1 cell noCPT 9.2µM*, IL1B secr inh -87*, TDP1 cell CPT 7.3µM* and LDHA inh 7.
C=CCN1C(=O)C2(C(C(=O)OC)=C(N)Oc3c2c(=O)oc2ccccc32)c2ccccc21 (stereo unspecified) was read as TDP1 cell noCPT inconclusive, TDP1 cell CPT inconclusive and LDHA inh 1.
Screening CCCN(CCC)CCc1c[nH]c2ccccc12 returned TDP1 cell noCPT inconclusive and TDP1 cell CPT 19µM*.
COc1ccc(-n2cnc3cc(C(=O)N4CCC5(CC4)OCCO5)ccc32)cc1 was read as RORg inh -1%, VP16 counter -14%, TDP1 cell noCPT 2.6µM*, IL1B secr inh 55, TDP1 cell CPT 8.2µM* and LDHA inh 2.
Screening C[C@@H]1CN([C@@H](C)CO)C(=O)CCCn2nncc2CO[C@@H]1CN(C)C(=O)Oc1cccc2ccccc12 returned TDP1 cell noCPT 0.58µM*, IL1B secr inh 6, TDP1 cell CPT 0.52µM* and LDHA inh 3.
Screening Cc1ccc(C)c(NC(=O)CN2C(=O)CN=C(c3ccc(F)cc3)c3c2sc(C)c3C)c1 returned LDHA inh 7.
Cc1ccc(CN2CCCC(C(=O)c3sccc3C)C2)o1 (stereo unspecified) was read as RORg inh -18%, VP16 counter -11%, TDP1 cell noCPT 21µM*, IL1B secr inh -10, TDP1 cell CPT 3% and LDHA inh -2.
CC1(C)C(O)CC(=O)[C@]2(C)C1CC(=O)[C@]1(C)C2CC[C@@]2(C)C(c3ccoc3)OC(=O)C3O[C@@]321 (stereo partly specified) was read as RORg inh 27%, VP16 counter -20%, TDP1 cell noCPT -17% and TDP1 cell CPT -20%.
